# According to PubChem BioAssay AID651843 (National Center for Advancing Translational Sciences (NCATS), 2012):
# Some of the results follow. Inconclusive results are not listed. Values without a mark were called inactive. Calls come from the whole dose curve; as a rule, active = well fitted inhibition curve with a large enough effect; inconclusive = small, poorly fitted or top-dose-only effect; inactive = no such curve, though single readings can be large or run the other way.
# Assay: qHTS Assay for Inhibitors of MBNL1-poly(CUG) RNA binding: Counterscreen HTRF assay
# Settings: His-Menin/biotin-MLL peptide TR-FRET counterscreen; series mostly up to 57.6 µM; activity, negative = inhibition: at the top concentration
# Text: NIH Chemical Genomics Center [NCGC] NIH Molecular Libraries Probe Production Centers Network [MLPCN] MLPCN Grant: R03 MH087421-01 Assay Submitter (PI): Charles Thornton NCGC Assay Overview: Expanded CTG repeats in the 3' untranslated region of the DM protein kinase (DMPK) gene causes type I myotonic dystrophy (DM1). DM1 is a multi-systemic disease with a prevalence of 1/7000. Clinical features include myotonia, progressive muscle weakness and wasting, cardiac arrhythmia, insulin resistance, hypersomnolence, cataracts, and other symptoms. The pathogenic effect of expanded CTG repeats stems from deleterious effects of the mutant transcript. CUGexp mRNA accumulates in nuclear foci and sequesters proteins of the muscleblind family, of which MBNL1 is the most common family member in skeletal muscles. […] This brings the terbium label within close proximity to XL665 to allow time-resolved fluorescence resonance energy transfer (TR-FRET). […]
# This assay uses a ratiometric measurement of TR-FRET binding assay with His-Menin and Biotin-MLL peptide. […] (3) Add 1 ul of 0.22 ng/ul terbium labeled anti-His antibody (0.055 ng/ul final concentration) (4) Add 1 ul of 20 nM streptavidin-XL665 (5 nM final concentration) (5) Incubate 60 min at room temperature (6) Detect the assay plate in a EnVision plate reader (PerkinElmer) with Ex=340 nm, Em1=665 nm and Em2=545 nm.
row,SMILES,"activity, negative = inhibition [%]"
1,CCOC(=O)c1c(C)[nH]c2c1-c1ccccc1C(=O)C2=O,4.75
2,NCCC[C@H](N)CC(=O)N[C@H]1CNC(=O)[C@H]([C@H]2C[C@H](O)NC(N)=N2)NC(=O)/C(=C/NC(N)=O)NC(=O)[C@H](CO)NC(=O)[C@H](CO)NC1=O,-2.75
